# Assay results reported in PubChem BioAssay (EPA / NIEHS).
# Calls of active or inactive are those of the source. Rule for the calls: active = hit-call score of the fitted dose curve at least 0.9, where 1 is the maximum; inactive = score below 0.9.
# Experiment: ATG_TGFb_CIS: Attagene CIS-FACTORIAL HepG2 Assay for human Transforming Growth Factor (TGF) (AID 2282967)
# Details: HepG2 Attagene CIS TGFb reporter, mRNA transcription; actives raise or lower the signal
# Outline: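 Bidirectional fitting relative to DMSO gave the endpoint. Underlying data: reporter mRNA from HepG2 cells carrying transiently transfected cis-regulated reporter constructs, harvested 24 h after dosing and analyzed by RT-PCR and capillary electrophoresis.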
row,Compound,outcome
1,OCC1CCCO1 (centres undefined),inactive
2,CN(C)C(C)(C)CO,inactive
3,NC(=O)C(F)(F)C(F)(F)C(F)(F)F,inactive
4,F[Si-2](F)(F)(F)(F)F,inactive
5,c1ccc(C[P+](c2ccccc2)(c2ccccc2)c2ccccc2)cc1,inactive
6,CCOCOCC,inactive
7,C=CCOC(=O)CC(C)C,inactive
8,O=S(=O)(O)CCC(F)(F)C(F)(F)C(F)(F)C(F)(F)F,inactive
9,CC(=O)C=O,inactive
10,Cc1cccc(C)n1,inactive
11,COCCOCCC[Si](C)(O[Si](C)(C)C)O[Si](C)(C)C,inactive
12,CCOC(=O)C1CC(=O)C(=C(O)C2CC2)C(=O)C1 (centres undefined),inactive
13,NC(O)(C(F)(F)F)C(F)(F)F,inactive

# Experiment: ATG_VDRE_CIS: Attagene CIS-FACTORIAL HepG2 Assay for human Vitamin D Receptor Element (VDRE) (AID 2282968)
# Details: HepG2 VDRE cis-reporter transcription, actives raise or lower the signal
# Outline: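 Transfected HepG2 reporter cells, chemical treatment 24 h. RNA isolated, cDNA amplified with reporter-specific primers, products analysed by capillary electrophoresis. Endpoint fitted in both directions versus DMSO.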
Compound,outcome,AC50
O=c1[nH]cccc1O,inactive,–
CCC(C)CO (centres undefined),inactive,–
CC(C)OC=O,inactive,–
CCCCCCCC/C=C\CCCCCCCC(=O)OCC(O)CO (centres undefined),inactive,–
C#CC(O)CCC (centres undefined),inactive,–
O=C(Cl)c1ccc(Cl)cc1Cl,inactive,–
CCOC(OCC)OCC,inactive,–
CCOCN(C(=O)CS(=O)(=O)O)c1c(C)cccc1CC,inactive,–
OCC(F)(F)C(F)(F)C(F)(F)C(F)(F)C(F)(F)C(F)(F)CO,inactive,–
C[Si](C)O[Si](C)C,inactive,–
O=C1C=CC(=O)N1c1ccc(Cc2ccc(N3C(=O)C=CC3=O)cc2)cc1,inactive,–
COCCC(=O)OC,inactive,–
CCCC(=O)OCC(COC(=O)CCC)OC(=O)CCC,inactive,–
O=c1cccc[nH]1,inactive,–
CCCCCCCCCCCCCC[P+](CCCC)(CCCC)CCCC,–,897 nM (active)
CCN=C1C=CC(=C(c2ccc(N(CC)CC)cc2)c2ccc(N(CC)CC)cc2)c2ccccc21,–,1150 nM (active)
